This is an account of results in PubChem BioAssay.

Activity calls are given as the source filed them. Unless noted, how the calls were made is not given here.

A short description of test [1]: anti-His antibody binders, primary screen, artefact control for SMM control protein annotation, biochemical, small-molecule microarray, 635 nm fluorescence (AID 1128).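 Further: score merges feature fluorescence with signal-to-noise for each printed compound spot.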 Conditions: anti-His Alexa647 antibody binding, higher = more signal.
The subject of test [2] is Human papillomavirus type 1a E7 protein (residues 1-88). Kind of test: HPV1a E7 small-molecule binders, primary screen, biochemical, small-molecule microarray, residues 1-88, 635 nm (AID 1129). The settings on record: small-molecule microarray binding, fluorescence 635 nm; higher = more signal.
Test [3] deals with Focal adhesion kinase 1 (Homo sapiens) (UniProt Q05397). The test can be described thus: small-molecule microarray binders of FAK, primary screen, biochemical, 635/667 nm fluorescence, BSA, DTT (AID 1130).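 Further: composite of spot emission at 667 nm and signal to noise over triplicate slides.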 Conditions: PTK2 binding, 635 nm fluorescence, higher = more signal.
Focal adhesion kinase 1 (Homo sapiens), sequence (Q05397 whole entry, looked up): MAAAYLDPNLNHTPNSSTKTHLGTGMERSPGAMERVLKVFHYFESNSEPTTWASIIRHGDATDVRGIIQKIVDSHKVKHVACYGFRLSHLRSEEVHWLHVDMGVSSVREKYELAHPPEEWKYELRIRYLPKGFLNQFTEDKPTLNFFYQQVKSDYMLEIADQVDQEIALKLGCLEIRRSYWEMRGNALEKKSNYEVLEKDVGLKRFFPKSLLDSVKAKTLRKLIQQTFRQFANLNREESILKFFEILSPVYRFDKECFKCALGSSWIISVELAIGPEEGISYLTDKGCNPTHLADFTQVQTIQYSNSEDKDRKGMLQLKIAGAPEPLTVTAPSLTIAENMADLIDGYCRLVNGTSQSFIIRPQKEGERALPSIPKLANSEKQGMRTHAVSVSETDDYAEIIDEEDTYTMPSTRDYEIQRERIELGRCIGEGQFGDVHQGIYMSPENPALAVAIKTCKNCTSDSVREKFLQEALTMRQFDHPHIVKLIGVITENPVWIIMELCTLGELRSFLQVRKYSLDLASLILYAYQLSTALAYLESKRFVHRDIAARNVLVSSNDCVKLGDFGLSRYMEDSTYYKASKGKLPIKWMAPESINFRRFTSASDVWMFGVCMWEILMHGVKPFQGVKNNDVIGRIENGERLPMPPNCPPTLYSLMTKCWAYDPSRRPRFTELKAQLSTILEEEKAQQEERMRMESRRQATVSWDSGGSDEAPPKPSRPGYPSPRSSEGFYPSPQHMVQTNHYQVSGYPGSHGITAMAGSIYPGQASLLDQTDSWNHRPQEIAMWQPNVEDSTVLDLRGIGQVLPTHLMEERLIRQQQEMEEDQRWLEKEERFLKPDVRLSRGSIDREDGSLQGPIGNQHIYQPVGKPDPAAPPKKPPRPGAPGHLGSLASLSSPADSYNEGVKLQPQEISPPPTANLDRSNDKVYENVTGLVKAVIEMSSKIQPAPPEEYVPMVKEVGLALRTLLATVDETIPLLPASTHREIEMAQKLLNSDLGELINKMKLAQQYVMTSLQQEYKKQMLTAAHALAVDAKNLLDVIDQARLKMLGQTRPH
The test system of test [4] is Fibrinogen (Alexa647-labelled). The test can be described thus: fibrinogen binders on compound microarrays, profiling panel, artefact control for SMM control-protein annotation, biochemical, small-molecule microarray, 635/667 nm fluorescence (AID 1131).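 Further: z-score merges 667 nm fluorescence with per-spot signal-to-noise over triplicate slides.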 The settings on record: fibrinogen-A647 binding fluorescence, higher = more signal.
The target in test [5] is Follistatin (Homo sapiens) (UniProt P19883). Kind of test: follistatin binders on small-molecule microarrays, primary screen, biochemical, small-molecule microarray, 635/667 nm fluorescence (AID 1132). Conditions: FST binding, 635 nm fluorescence, higher = more signal.
Follistatin (Homo sapiens), sequence (P19883 whole entry, looked up): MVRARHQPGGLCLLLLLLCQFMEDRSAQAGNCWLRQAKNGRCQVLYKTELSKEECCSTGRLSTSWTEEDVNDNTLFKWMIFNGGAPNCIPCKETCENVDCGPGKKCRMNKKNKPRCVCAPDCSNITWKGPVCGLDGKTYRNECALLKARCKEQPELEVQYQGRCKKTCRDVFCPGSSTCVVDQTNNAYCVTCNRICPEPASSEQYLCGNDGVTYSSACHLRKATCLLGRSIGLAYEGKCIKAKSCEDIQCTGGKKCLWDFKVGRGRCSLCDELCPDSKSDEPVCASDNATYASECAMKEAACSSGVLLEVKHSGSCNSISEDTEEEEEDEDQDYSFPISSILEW
The target of test [6] is Fibroblast growth factor 2 (Homo sapiens) (UniProt P09038). The test can be described thus: FGF2 binders on small-molecule microarrays, primary screen, biochemical, small-molecule microarray, 635/667 nm fluorescence (AID 1133). The settings on record: small-molecule microarray binding, FGF2, fluorescence 635/667; higher = more signal.
Fibroblast growth factor 2 (Homo sapiens), sequence (P09038 whole entry, looked up): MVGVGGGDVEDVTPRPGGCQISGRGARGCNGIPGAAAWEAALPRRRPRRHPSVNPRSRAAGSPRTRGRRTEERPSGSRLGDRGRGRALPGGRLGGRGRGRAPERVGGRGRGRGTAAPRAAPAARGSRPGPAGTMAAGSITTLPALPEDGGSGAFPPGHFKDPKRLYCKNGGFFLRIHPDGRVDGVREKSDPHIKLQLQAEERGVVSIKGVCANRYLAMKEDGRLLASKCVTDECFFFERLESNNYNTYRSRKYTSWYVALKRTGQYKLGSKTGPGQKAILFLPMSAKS
Test [7] can be described thus: mitochondrial membrane potential change in A549 cells, profiling panel, cell-based, JC-1 fluorescence, basal, 24 h, 100 nL (AID 1138).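 Further: A549 lung adenocarcinoma cells under basal conditions with no added stimulus; test concentration not given here.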 Conditions: higher = more signal.
For another test, the system named is Lefty1. Kind of test: Lefty1 binders on small-molecule microarrays, primary screen, biochemical, small-molecule microarray, 635/667 nm fluorescence (AID 1139). Conditions: small-molecule microarray binding, fluorescence 635/667; higher = more signal.
In test [8] the test system is wheat germ agglutinin (Triticum aestivum), Alexa647-labelled. The test can be described thus: wheat germ agglutinin binders on compound microarrays, profiling panel, artefact control for SMM control-protein annotation, biochemical, small-molecule microarray, 635/667 nm fluorescence (AID 1140).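 Further: score merges 667 nm feature emission with signal to noise over triplicate slides.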 The settings on record: WGA-A647 binding, 635 nm fluorescence, higher = more signal.

In test [9] the target is Luciferin 4-monooxygenase (Photinus pyralis) (UniProt P08659). The test can be described thus: firefly luciferase enzyme inhibitors, primary screen, biochemical, luminescence, purified enzyme, 2006 set (AID 1141).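 Further: cell-free assay with purified firefly luciferase at 100 ng per well in PBS; test concentration not given here.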 The settings on record: SteadyGlo luminescence, 30 min, higher = more signal, called active from +8 up or from −8 down.
Luciferin 4-monooxygenase (Photinus pyralis), sequence (P08659 whole entry, looked up): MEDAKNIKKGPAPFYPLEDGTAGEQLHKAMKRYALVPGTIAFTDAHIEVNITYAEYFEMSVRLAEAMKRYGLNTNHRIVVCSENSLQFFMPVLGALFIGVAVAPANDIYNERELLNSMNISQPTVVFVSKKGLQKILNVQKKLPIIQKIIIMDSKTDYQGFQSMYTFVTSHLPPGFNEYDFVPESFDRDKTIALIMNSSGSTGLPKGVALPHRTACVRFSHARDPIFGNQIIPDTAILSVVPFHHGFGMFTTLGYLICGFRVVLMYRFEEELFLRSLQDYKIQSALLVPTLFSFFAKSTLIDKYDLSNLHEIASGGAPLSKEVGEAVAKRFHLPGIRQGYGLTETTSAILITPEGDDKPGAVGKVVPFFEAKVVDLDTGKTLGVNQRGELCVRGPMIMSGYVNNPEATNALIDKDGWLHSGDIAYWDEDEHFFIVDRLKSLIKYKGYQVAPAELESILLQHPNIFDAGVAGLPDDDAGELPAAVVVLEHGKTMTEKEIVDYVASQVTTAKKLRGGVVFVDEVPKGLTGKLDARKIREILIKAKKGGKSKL
For test [10], the system named is Wnt5a (protein binding on small-molecule microarray). The test can be described thus: Wnt5a binders on small-molecule microarray, primary screen, biophysical, 635/667 nm fluorescence (AID 1142).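 Further: fluorescence read at 667 nm with signal to noise per printed feature.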 Conditions: 635 nm fluorescence, higher = more signal.
The nature of test [11]: cell viability in Huh7 cells, primary screen, cytotoxicity control for HCV replication inhibitor project, CellTiter-Glo luminescence, basal, 48 h (AID 1143).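 Further: Huh7 hepatoma cells carrying a hepatitis C replication reporter with no stimulus; test concentration not given here.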 The settings on record: Huh7 HCV replicon, higher = more signal, called active from +8 up or from −8 down.
Test [12] in a line: P. aeruginosa biofilm formation inhibitors, primary screen, PAO1 strain, BacTiter-Glo luminescence, LB-PBS (AID 1144). The settings on record: 12 h, higher = more signal.
Test [13] in a line: CREB reporter modulators without forskolin, primary screen, cell-based, PC12, CRE-LacZ reporter, unstimulated (AID 1145). Conditions: no forskolin, luminescence, 4.5 h, higher = more signal, called active from +8 up or from −8 down.
A short description of test [14]: CREB reporter modulators under forskolin, primary screen, cell-based, PC12, CRE-LacZ reporter, forskolin-stimulated (AID 1146).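 Further: PC12 cells with 6xCRE LacZ reporter stimulated by forskolin 10 µM; beta-galactosidase reporter signal reflecting CREB driven transcription.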 Conditions: luminescence, 4.5 h, higher = more signal, called active from +8 up or from −8 down.
Test [15] has as its target Streptavidin (Streptomyces avidinii) (UniProt P22629). The test can be described thus: streptavidin binders on small-molecule microarray, primary screen, artefact control for SMM compound annotation, biophysical, 635/667 nm fluorescence (AID 1147).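 Further: signal reflects streptavidin binding to arrayed compounds as a control protein.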 The settings on record: streptavidin binding, higher = more signal.
Test [16] is described as follows: small-molecule binders of probe aInhba, primary screen, biochemical, small-molecule microarray, 635/667 nm fluorescence (AID 1148).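 Further: score merges 667nm spot fluorescence with signal-to-noise for antibody binding to printed compounds.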 Conditions: higher = more signal.
For test [17], the target named is Torsin-1A (Homo sapiens) (UniProt O14656). The test can be described thus: torsin A binders from cell lysate, primary screen, small-molecule microarray, wild-type, 635/667 nm (AID 1149). The settings on record: COS7 hTOR1A-WT lysate, 635 nm fluorescence, higher = more signal.
Torsin-1A (Homo sapiens), sequence (O14656 whole entry, looked up): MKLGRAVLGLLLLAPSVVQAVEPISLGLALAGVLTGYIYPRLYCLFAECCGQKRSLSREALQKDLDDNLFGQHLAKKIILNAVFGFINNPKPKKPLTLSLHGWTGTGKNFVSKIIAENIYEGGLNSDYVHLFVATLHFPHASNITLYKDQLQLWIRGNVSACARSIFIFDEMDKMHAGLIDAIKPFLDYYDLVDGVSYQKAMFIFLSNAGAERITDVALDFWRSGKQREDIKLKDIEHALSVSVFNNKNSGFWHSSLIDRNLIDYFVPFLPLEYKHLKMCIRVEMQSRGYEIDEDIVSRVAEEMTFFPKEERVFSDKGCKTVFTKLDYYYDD
The target is the same in test [18]. The test can be described thus: small-molecule binders of mutant TOR1A in lysate, primary screen, cell lysate, small-molecule microarray, COS7 lysate, 635/667 nm fluorescence (AID 1150).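 Further: score pools 667 nm emission and signal to noise measuring lysate protein binding.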 The settings on record: COS7 hTOR1A mutant lysate, 635 nm fluorescence, higher = more signal.
The subject of test [19] is Sonic hedgehog protein (Shh). Kind of test: small-molecule binders of Shh protein, primary screen, biochemical, small-molecule microarray, 635/667 nm fluorescence (AID 1151).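 Further: Shh protein binding to compounds spotted on small-molecule microarray slides; score combines spot fluorescence intensity with signal-to-noise across triplicate slides.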 The settings on record: small-molecule microarray binding, 635 nm fluorescence; higher = more signal.

Streptavidin (Streptomyces avidinii), sequence (P22629 whole entry, looked up): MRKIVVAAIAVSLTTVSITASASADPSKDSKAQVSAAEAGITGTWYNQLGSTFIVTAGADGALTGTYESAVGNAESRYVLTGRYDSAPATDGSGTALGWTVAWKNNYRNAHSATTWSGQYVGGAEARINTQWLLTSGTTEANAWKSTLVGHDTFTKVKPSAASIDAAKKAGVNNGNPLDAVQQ

For `CCOC(=O)NN=C1C[C@@H](O)[C@@H](O)[C@@H]2[C@@H]3C(=O)N([C@@H](C)c4ccccc4)C(=O)[C@@H]3CC[C@@H]12`, the composite z-score in test [1] was -0.43; in [2] it was 0.0085; in [3] it was 0.692; in [4], 0.897; in [5], 1.28; in [6], 0.642. Further, the composite z-score in the test on Lefty1 is 1.3; in [8], 0.193; in [10], 0.229; in test [15], -0.468; in [16], -0.0313; in the test with Torsin-1A (Homo sapiens) [17] it was 2.58. The composite z-score is 2.5 with Torsin-1A (Homo sapiens) [18] and 1.37 in test [19]. Moreover, the z-score in [7] is -0.337; in test [9], 0.685 (inactive); in [11], 0.261 (inactive); in test [12], -0.353 (inactive); in test [13], -0.475 (inactive); in [14], -0.14 (inactive).
In the case of `CCc1cc2c(nc1CC)CCN(CCC(C)=NO[C@H](C)c1cn([C@H](CO)Cc3ccccc3)nn1)C2`, the composite z-score was 1.08 in [1]; 0.282 in test [2]; 0.119 in test [3]; 0.408 in test [4]; 0.672 in test [5]; 0.884 in test [6]. The composite z-score in the test on Lefty1 stood at 0.531; in [8] it was 0.55; in test [10], 0.167; in test [15], 0.656; in [16], 0.173; with Torsin-1A (Homo sapiens) [17], 1.49. Further, the composite z-score was 0.978 in the test with Torsin-1A (Homo sapiens) [18] and 0.236 in [19]. For the same compound, the z-score in test [7] is 0.085; in [9], -0.378 (inactive); in [11], -0.225 (inactive); in test [12] it was -0.374 (inactive); in test [13], 2.4 (inactive); in test [14], 0.406 (inactive).
Consider `COc1ccc(O[C@@H]2[C@H](O)CO[C@@H]2C=Cc2ccccc2)cc1`, for which the composite z-score in test [1] was -0.198; in test [2], -0.222; in [3], 0.166; in [4] it was -0.223; in test [5], 0.409; in test [6], 0.758. For the same compound, the composite z-score in the test with Lefty1 was 0.397; in [8] it was -0.124; in [10], 0.059; in [15] it was -0.0696; in test [16], -0.128; with Torsin-1A (Homo sapiens) [17], -0.071. In addition, the composite z-score in the test with Torsin-1A (Homo sapiens) [18] is 0.55; in test [19], 0.503. Further, the z-score was -0.464 in test [7]; -0.451 (inactive) in test [9]; -2.79 (inactive) in test [11]; -0.828 (inactive) in test [12]; -0.613 (inactive) in test [13]; -0.736 (inactive) in test [14].
For `CC(C)(C)N1C(=O)[C@H]2[C@H]3[C@H](O)[C@H](O)CC(=NO[C@@H]4O[C@H](CO)[C@@H](O)[C@H](O)[C@H]4O)[C@H]3CC[C@H]2C1=O`, the composite z-score was 0.492 in [1]; 0.15 in test [2]; -0.0244 in test [3]; -1.06 in test [4]; 0.86 in [5]; 0.348 in [6]. In addition, the composite z-score is 0.585 in the test on Lefty1; -0.297 in test [8]; 0.0479 in [10]; -0.132 in [15]; 0.179 in test [16]; 0.462 with Torsin-1A (Homo sapiens) [17]. Also, the composite z-score with Torsin-1A (Homo sapiens) [18] was found to be 0.0791; in test [19], 0.345. Also, the z-score in test [7] was -1.43; in [9] it was 0.585 (inactive); in test [11], -2.05 (inactive); in test [12], 0.745 (inactive); in [13], -0.656 (inactive); in test [14] it was -0.0093 (inactive).
